Data reported in the supplement of paper PMC10849652.
Targets with a hit are over-represented here; the source holds about 8,800 in all. About 0.5% of all pairs of compound and target were hits.

Assays:
Assay in all cases: log2 fold change, soluble protein after heating vs DMSO (PISA); higher = thermal stabilisation; K562 lysate, 10 uM; active = over 0.2 and 3.5 SD of the protein, either way, in both replicates (recomputed)
erlotinib = compound: C#Cc1cccc(Nc2ncnc3cc(OCCOC)c(OCCOC)cc23)c1 [erlotinib]
Summary of the method: (§1)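 Quantification was by TMTpro 16plex LC-MS/MS with equalised channel sums, applied to the supernatant after 21,000xg for 90 min. Samples were crude K562 extract at 1 mg/mL protein in PBS pH 7.4 with 1 mM MgCl2, treated with 10 μM compound for 30 min, heated for 3 min across 48°C-58°C, pooled and brought to 0.5% NP-40 at 4°C. Values are log-two fold changes in thermal stability relative to solvent controls, from duplicates.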

[1] = compound: C/C(=N\NC(=O)C1=CC(=CC=C1)S(=O)(=O)N2CCOCC2)/C3=C(C=CC(=C3)Cl)O
Summary of the method: as §1

[2] = compound: C1=CC(=CC=C1C2=NC3=C(N2)C=C(C=C3)C(=O)N)OC4=CC=C(C=C4)Cl
Summary of the method: as §1

[3] = compound: C1=CC2=C(C=CC(=C2)/C=C\3/C(=O)NC(=NCC4=CC=CS4)S3)N=C1
Summary of the method: as §1

[4] = compound: C1=CC2=NC=CN=C2C=C1/C=C/3\C(=O)NC(=O)S3
Summary of the method: as §1

[5] = compound: C1=CC=C(C=C1)C2=NC(=C(N2)C3=CC=NC=C3)C4=CC(=C(C=C4)Cl)O
Summary of the method: as §1

[6] = compound: C1=CC=C2C(=C1)C3=NNC4=CC=CC(=C43)C2=O
Summary of the method: as §1

[7] = compound: C1CCN(C1)C(=O)NC2=CC=CC(=C2)NC3=NC=C(C(=N3)NCCC4=CN=CN4)Br
Summary of the method: as §1

[8] = compound: C1CN(CCC1(CC2=CC=C(C=C2)Cl)N)C3=NC=NC4=C3C=CN4
Summary of the method: as §1

IRAK-1-4 Inhibitor I = compound: C1COCCN1CCN2C3=CC=CC=C3N=C2NC(=O)C4=CC(=CC=C4)[N+](=O)[O-] [IRAK-1-4 Inhibitor I]
Summary of the method: as §1

ibrutinib = compound: C=CC(=O)N1CCC[C@@H](n2nc(-c3ccc(Oc4ccccc4)cc3)c3c(N)ncnc32)C1 [ibrutinib]
Summary of the method: as §1

[9] = compound: CC(=O)c1cnc2ccc(-c3cc(Cl)c(O)c(Cl)c3)nc2c1N[C@H]1CC[C@H](CN(C)C)CC1
Summary of the method: as §1

ralimetinib = compound: CC(C)(C)Cn1c(N)nc2ccc(-c3[nH]c(C(C)(C)C)nc3-c3ccc(F)cc3)nc21 [ralimetinib]
Summary of the method: as §1

[10] = compound: CC(C)(O)CC(=O)NCCn1ccc2ncnc(Nc3ccc(Oc4cccc(C(F)(F)F)c4)c(Cl)c3)c21
Summary of the method: as §1

[11] = compound: CC(C)C1=C2N=C(C=C(N2N=C1)NCC3=CC=CC=C3)NCCCCCCN
Summary of the method: as §1

[12] = compound: CC1=C(C(CC(=O)N1)C2=CC=C(C=C2)C(F)(F)F)C(=O)NC3=C(C=C4C(=C3)C=NN4)F
Summary of the method: as §1

[13] = compound: CC1=C(C2=C(C=C1)C(=O)C3=CC=CC=C3N2CCCN)C
Summary of the method: as §1

[14] = compound: CC1=C(C=C(C=C1)NC(=O)C2=CC(=CC=C2)C(C)(C)C#N)NC3=CC4=C(C=C3)N=CN(C4=O)C
Summary of the method: as §1

[15] = compound: CC1=C(C=C(C=C1)NC(=O)C2=CC(=CC=C2)N(C)C)NC(=O)C3=CC=C(C=C3)O
Summary of the method: as §1

[16] = compound: CC1=CC=C(C=C1)SC2=C3C=C(SC3=CN=C2)C(=O)N
Summary of the method: as §1

Measured: log2 fold change

IARS2 (UniProt Q9NSE4)
inactive: erlotinib -0.025 | [1] 0.014 | [2] 0.026 | [3] 0.005 | [4] 0.013 | [5] -0.007 | [6] -0.043 | [7] -0.01 | [8] 0.054 | IRAK-1-4 Inhibitor I 0.016 | ibrutinib -0.006 | [9] -0.008 | ralimetinib -0.005 | [10] 0.007 | [11] -0.025 | [12] -0.031 | [13] 0.016 | [14] 0.005 | [15] 0.013 | [16] -0.031

HAUS4 (UniProt Q9H6D7)
Chain of UniProt Q9H6D7 (Q9H6D7 whole entry, looked up): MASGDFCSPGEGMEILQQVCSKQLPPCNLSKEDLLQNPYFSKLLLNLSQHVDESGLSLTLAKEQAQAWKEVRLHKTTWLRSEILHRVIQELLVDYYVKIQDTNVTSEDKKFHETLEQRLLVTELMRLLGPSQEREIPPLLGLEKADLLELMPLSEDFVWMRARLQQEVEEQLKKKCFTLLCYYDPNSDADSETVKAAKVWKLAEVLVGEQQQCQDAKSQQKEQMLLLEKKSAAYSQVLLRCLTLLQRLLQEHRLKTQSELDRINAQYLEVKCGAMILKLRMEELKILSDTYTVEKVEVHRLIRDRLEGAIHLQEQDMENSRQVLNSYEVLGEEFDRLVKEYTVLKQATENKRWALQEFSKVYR
inactive: erlotinib 0.012 | [1] -0.029 | [2] -0.036 | [3] 0.064 | [4] -0.003 | [5] 0.015 | [6] -0.015 | [7] -0.025 | [8] -0.007 | IRAK-1-4 Inhibitor I -0.016 | ibrutinib 0.04 | [9] -0.033 | ralimetinib 0.003 | [10] 0.01 | [11] -0.004 | [12] 0.006 | [13] -0.016 | [14] -0.008 | [15] 0.057 | [16] -0.01

GRB10 (UniProt Q13322)
Chain of UniProt Q13322 (Q13322 whole entry, looked up): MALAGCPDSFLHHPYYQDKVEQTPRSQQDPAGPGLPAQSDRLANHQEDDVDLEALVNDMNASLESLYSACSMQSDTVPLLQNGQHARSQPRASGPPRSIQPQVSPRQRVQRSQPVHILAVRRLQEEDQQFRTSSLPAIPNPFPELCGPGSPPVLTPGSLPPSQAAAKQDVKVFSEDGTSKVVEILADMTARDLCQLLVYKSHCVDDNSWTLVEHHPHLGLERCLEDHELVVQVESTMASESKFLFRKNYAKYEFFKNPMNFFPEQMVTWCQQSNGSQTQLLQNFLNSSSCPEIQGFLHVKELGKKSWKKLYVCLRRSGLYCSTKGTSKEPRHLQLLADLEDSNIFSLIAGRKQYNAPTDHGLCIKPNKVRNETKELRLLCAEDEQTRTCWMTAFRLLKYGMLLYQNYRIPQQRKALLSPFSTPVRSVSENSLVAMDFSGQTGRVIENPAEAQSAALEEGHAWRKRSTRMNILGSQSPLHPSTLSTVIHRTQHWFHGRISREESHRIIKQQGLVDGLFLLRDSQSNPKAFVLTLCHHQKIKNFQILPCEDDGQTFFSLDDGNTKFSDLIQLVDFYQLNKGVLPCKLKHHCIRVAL
inactive: erlotinib 0.027 | [1] -0.004 | [2] -0.06 | [3] 0.013 | [4] -0.03 | [5] 0.016 | [6] 0.019 | [7] 0.073 | [8] 0.054 | IRAK-1-4 Inhibitor I -0.039 | ibrutinib 0.015 | [9] -0.039 | ralimetinib -0.006 | [10] -0.032 | [11] 0.014 | [12] 0.04 | [13] -0.015 | [14] -0.032 | [15] -0.006 | [16] 0.066

GMIP (UniProt Q9P107)
Chain of UniProt Q9P107 (Q9P107 whole entry, looked up): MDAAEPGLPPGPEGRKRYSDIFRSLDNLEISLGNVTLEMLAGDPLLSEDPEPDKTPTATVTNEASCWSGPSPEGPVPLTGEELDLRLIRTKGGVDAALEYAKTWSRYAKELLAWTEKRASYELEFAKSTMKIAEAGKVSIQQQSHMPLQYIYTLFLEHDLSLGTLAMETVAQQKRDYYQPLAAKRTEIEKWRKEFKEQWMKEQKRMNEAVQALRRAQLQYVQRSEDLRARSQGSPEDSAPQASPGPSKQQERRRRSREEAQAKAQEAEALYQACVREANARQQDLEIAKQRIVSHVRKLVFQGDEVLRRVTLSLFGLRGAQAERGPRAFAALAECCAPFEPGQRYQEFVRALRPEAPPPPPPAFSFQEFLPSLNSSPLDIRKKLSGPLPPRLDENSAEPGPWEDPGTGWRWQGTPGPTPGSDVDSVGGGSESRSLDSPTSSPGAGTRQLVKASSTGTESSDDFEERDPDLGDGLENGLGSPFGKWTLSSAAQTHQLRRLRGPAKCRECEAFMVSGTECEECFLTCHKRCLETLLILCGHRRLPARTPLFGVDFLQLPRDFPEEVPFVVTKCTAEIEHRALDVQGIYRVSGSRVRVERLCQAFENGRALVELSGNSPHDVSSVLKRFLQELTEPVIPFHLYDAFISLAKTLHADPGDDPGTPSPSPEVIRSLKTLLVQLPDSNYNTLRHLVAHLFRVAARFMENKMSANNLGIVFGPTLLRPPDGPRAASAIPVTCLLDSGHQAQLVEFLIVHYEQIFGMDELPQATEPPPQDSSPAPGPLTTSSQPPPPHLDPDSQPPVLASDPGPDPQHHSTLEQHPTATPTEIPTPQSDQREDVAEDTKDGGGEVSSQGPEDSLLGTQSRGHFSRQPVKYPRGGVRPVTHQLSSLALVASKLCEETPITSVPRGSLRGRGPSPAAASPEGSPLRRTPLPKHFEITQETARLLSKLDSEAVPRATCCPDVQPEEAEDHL
inactive: erlotinib 0.014 | [1] 0.019 | [2] -0.02 | [3] -0.029 | [4] 0.009 | [5] 0.068 | [6] 0.03 | [7] -0.063 | [8] 0.019 | IRAK-1-4 Inhibitor I 0.025 | ibrutinib 0.182 | [9] 0.027 | ralimetinib 0.023 | [10] -0.11 | [11] -0.017 | [12] 0.029 | [13] 0.03 | [14] 0.019 | [15] -0.068 | [16] 0.045

HNRNPL (UniProt P14866)
inactive: erlotinib 0.054 | [1] 0.073 | [2] 0.022 | [3] -0.007 | [4] 0.013 | [5] 0.033 | [6] -0.041 | [7] -0.017 | [8] -0.003 | IRAK-1-4 Inhibitor I 0.014 | ibrutinib -0.015 | [9] 0.012 | ralimetinib 0.047 | [10] 0.046 | [11] 0.051 | [12] 0 | [13] 0.021 | [14] 0.001 | [15] 0.058 | [16] 0.032

IMPACT (UniProt Q9P2X3)
inactive: erlotinib -0.03 | [1] 0.13 | [2] 0.014 | [3] 0.083 | [4] 0.043 | [5] 0.056 | [6] 0.001 | [7] 0.06 | [8] -0.082 | IRAK-1-4 Inhibitor I -0.076 | ibrutinib -0.19 | [9] -0.075 | ralimetinib 0.061 | [10] 0.001 | [11] -0.065 | [12] 0.289 | [13] 0.034 | [14] 0.146 | [15] 0.14 | [16] -0.052

HADH isoform 2 (UniProt Q16836)
inactive: erlotinib -0.052 | [1] 0.065 | [2] 0.023 | [3] 0.08 | [4] -0.03 | [5] 0.003 | [6] -0.015 | [7] -0.015 | [8] -0.028 | IRAK-1-4 Inhibitor I 0.008 | ibrutinib -0.004 | [9] 0.02 | ralimetinib -0.023 | [10] -0.011 | [11] -0.036 | [12] 0.013 | [13] -0.045 | [14] -0.039 | [15] 0.028 | [16] 0.004

HAUS7 isoform 2 (UniProt Q99871)
Chain of UniProt Q99871 (Q99871 whole entry, looked up): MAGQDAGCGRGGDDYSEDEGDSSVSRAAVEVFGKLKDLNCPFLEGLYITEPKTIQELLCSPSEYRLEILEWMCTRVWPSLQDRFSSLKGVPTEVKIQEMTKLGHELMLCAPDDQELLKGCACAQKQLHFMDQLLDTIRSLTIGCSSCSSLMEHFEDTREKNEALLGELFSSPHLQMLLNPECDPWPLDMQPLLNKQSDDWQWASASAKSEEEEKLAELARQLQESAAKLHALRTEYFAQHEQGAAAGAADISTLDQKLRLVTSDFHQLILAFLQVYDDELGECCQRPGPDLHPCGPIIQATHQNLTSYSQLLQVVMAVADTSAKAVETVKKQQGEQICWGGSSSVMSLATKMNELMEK
inactive: erlotinib 0.104 | [1] 0.106 | [2] 0.028 | [3] -0.005 | [4] 0 | [5] 0.048 | [6] -0.006 | [7] -0.011 | [8] 0.164 | IRAK-1-4 Inhibitor I -0.028 | ibrutinib 0.082 | [9] 0.105 | ralimetinib -0.002 | [10] -0.031 | [11] 0.05 | [12] -0.003 | [13] 0.028 | [14] -0.031 | [15] 0.021 | [16] -0.054

HNRNPH2 (UniProt P55795)
Chain of UniProt P55795 (P55795 whole entry, looked up): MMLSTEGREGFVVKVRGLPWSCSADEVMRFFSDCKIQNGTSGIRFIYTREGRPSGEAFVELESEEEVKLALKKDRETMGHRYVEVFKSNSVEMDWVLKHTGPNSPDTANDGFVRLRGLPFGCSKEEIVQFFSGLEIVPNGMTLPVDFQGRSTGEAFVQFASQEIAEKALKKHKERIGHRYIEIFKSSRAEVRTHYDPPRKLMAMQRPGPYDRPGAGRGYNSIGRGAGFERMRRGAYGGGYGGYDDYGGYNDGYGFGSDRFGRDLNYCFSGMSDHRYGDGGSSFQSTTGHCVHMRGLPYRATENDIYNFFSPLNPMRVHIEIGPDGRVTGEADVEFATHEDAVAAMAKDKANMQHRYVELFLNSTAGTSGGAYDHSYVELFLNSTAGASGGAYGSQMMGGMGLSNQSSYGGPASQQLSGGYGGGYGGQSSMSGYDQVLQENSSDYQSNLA
inactive: erlotinib -0.035 | [1] 0.112 | [2] 0.028 | [3] -0.047 | [4] 0.02 | [5] 0.038 | [6] -0.015 | [7] 0.01 | [8] -0.013 | IRAK-1-4 Inhibitor I 0 | ibrutinib 0.017 | [9] 0 | ralimetinib -0.03 | [10] -0.023 | [11] -0.01 | [12] 0.056 | [13] 0.024 | [14] 0.081 | [15] 0.053 | [16] 0.029

IRAK1 (UniProt P51617)
Chain of UniProt P51617 (P51617 whole entry, looked up): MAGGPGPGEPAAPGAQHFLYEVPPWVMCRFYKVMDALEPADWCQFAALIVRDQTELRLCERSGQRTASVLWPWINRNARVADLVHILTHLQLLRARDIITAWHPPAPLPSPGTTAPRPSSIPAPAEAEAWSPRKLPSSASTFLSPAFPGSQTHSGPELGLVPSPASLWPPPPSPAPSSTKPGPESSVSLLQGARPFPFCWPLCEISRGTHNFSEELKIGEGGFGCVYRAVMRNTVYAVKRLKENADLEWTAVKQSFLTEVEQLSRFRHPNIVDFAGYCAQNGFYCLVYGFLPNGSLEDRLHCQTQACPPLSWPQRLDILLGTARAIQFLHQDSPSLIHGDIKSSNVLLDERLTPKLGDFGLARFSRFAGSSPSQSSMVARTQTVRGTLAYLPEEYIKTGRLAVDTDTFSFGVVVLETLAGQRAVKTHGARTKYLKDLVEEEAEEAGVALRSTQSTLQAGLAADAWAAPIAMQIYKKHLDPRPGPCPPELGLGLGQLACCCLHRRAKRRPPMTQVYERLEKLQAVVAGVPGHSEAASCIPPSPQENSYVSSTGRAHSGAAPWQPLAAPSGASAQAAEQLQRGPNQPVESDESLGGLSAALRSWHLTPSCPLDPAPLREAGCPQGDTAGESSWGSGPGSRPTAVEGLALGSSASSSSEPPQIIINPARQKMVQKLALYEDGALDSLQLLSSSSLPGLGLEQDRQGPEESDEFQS
inactive: erlotinib 0.038 | [1] -0.054 | [2] -0.108 | [3] -0.015 | [4] 0.028 | [5] 0.039 | [6] 0.117 | [7] 0.023 | [8] -0.096 | IRAK-1-4 Inhibitor I 0.023 | ibrutinib 0.032 | [9] 0.195 | ralimetinib -0.024 | [10] -0.031 | [11] -0.018 | [12] -0.013 | [13] -0.028 | [14] -0.086 | [15] 0.062 | [16] 0

GSTM4 (UniProt Q03013)
Chain of UniProt Q03013 (Q03013 whole entry, looked up): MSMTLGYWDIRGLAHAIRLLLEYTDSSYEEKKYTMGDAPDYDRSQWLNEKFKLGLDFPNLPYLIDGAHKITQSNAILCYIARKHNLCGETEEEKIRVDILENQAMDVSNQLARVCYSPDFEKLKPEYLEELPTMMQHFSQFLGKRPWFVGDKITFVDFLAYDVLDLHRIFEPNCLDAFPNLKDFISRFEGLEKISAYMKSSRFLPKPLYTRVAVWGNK
inactive: erlotinib 0.006 | [1] -0.044 | [2] -0.073 | [3] -0.026 | [4] 0.141 | [5] 0.046 | [6] -0.025 | [7] -0.109 | [8] -0.025 | IRAK-1-4 Inhibitor I -0.064 | ibrutinib -0.139 | [9] -0.006 | ralimetinib -0.013 | [10] -0.051 | [11] -0.079 | [12] 0.096 | [13] 0.037 | [14] -0.136 | [15] -0.027 | [16] 0.042

KBTBD2 (UniProt Q8IY47)
inactive: erlotinib -0.002 | [1] 0.019 | [2] 0.056 | [3] 0 | [4] 0.011 | [5] 0.016 | [6] -0.079 | [7] -0.023 | [8] 0.052 | IRAK-1-4 Inhibitor I 0.097 | ibrutinib -0.005 | [9] -0.039 | ralimetinib -0.113 | [10] -0.227 | [11] 0 | [12] 0.001 | [13] -0.036 | [14] 0.116 | [15] 0 | [16] -0.041

KEAP1 (UniProt Q14145)
Chain of UniProt Q14145 (Q14145 whole entry, looked up): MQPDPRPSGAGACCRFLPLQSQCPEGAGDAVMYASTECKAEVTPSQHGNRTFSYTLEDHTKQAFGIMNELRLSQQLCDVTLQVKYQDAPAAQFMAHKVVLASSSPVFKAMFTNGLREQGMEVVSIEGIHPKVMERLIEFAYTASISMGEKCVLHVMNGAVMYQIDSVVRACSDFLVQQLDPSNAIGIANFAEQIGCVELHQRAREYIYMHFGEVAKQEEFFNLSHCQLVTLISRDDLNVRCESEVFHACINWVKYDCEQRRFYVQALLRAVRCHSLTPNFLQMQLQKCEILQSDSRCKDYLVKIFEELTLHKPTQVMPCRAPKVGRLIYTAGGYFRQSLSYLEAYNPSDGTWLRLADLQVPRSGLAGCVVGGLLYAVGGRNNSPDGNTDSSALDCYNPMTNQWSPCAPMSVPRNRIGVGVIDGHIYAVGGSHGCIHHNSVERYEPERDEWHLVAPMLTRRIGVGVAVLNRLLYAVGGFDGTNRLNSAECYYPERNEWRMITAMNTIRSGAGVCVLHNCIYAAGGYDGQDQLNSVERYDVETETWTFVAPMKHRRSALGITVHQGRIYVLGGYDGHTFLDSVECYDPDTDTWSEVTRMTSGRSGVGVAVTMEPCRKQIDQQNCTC
inactive: erlotinib 0.048 | [1] 0.006 | [2] 0.018 | [3] -0.005 | [4] 0.014 | [5] 0.015 | [6] -0.006 | [7] 0.038 | [8] 0.018 | IRAK-1-4 Inhibitor I -0.006 | ibrutinib 0.014 | [9] 0.001 | ralimetinib 0.017 | [10] -0.014 | [11] -0.015 | [12] -0.026 | [13] -0.049 | [14] 0.012 | [15] 0.019 | [16] -0.024

INTS3 (UniProt Q68E01)
inactive: erlotinib 0.015 | [1] 0.035 | [2] 0.021 | [3] -0.002 | [4] -0.008 | [5] -0.043 | [6] -0.005 | [7] 0.026 | [8] -0.083 | IRAK-1-4 Inhibitor I 0.016 | ibrutinib 0.044 | [9] 0.024 | ralimetinib 0.019 | [10] -0.032 | [11] 0.032 | [12] -0.035 | [13] 0.004 | [14] 0.009 | [15] 0.025 | [16] -0.032

HDAC10 (UniProt Q969S8)
Chain of UniProt Q969S8 (Q969S8 whole entry, looked up): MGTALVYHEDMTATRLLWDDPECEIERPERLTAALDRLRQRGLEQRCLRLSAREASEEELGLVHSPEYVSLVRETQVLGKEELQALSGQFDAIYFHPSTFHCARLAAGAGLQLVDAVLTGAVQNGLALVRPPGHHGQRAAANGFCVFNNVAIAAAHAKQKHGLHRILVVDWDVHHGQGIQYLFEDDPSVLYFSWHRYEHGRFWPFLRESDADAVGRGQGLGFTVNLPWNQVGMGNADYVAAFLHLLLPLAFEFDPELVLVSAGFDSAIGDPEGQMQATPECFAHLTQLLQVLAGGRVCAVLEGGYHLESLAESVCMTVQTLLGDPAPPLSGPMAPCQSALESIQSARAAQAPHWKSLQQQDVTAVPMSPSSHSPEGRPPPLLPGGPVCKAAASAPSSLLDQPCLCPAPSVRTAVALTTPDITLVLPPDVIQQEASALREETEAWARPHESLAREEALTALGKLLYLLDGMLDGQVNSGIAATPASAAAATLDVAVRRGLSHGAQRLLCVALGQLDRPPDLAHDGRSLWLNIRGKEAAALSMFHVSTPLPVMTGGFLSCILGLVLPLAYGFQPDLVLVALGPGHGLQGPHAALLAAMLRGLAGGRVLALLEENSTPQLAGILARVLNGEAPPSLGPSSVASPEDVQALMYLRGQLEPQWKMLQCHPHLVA
inactive: erlotinib 0.064 | [1] 0.126 | [2] 0.035 | [3] -0.155 | [4] -0.201 | [5] -0.111 | [6] -0.043 | [7] -0.204 | [8] 0.053 | IRAK-1-4 Inhibitor I 0.016 | ibrutinib -0.038 | [9] 0.019 | ralimetinib -0.106 | [10] 0.144 | [11] -0.207 | [12] -0.11 | [13] -0.088 | [14] 0.037 | [15] 0.022 | [16] 0.017

KDM1A (UniProt O60341)
inactive: erlotinib -0.005 | [1] 0.106 | [2] 0.021 | [3] 0 | [4] -0.006 | [5] -0.019 | [6] -0.071 | [7] -0.019 | [8] -0.009 | IRAK-1-4 Inhibitor I -0.003 | ibrutinib 0.007 | [9] -0.011 | ralimetinib 0.018 | [10] -0.016 | [11] 0.019 | [12] -0.004 | [13] 0.003 | [14] -0.004 | [15] 0.044 | [16] 0.003
